Assay results taken from PubChem BioAssay (NCATS).
Results filed as inconclusive are left out. Calls of active or inactive are those of the source. Calls follow the shape of the dose curve; as a rule, active = well fitted cell-killing curve with a large enough effect; inconclusive = small, poorly fitted or top-dose-only effect, or effect the other way; inactive = flat fitted curve, though single readings scatter.

Experiment: S16 Schwann cell viability assay (CellTiter-Glo assay) (AID 624031);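 also: native untransfected S16 rat Schwann cells; nearly all actives have a fitted effect of over 70% in size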
Conditions: S16 rat Schwann cells viability, 24 h; series mostly up to 57.5 µM
How it was run: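 Rat S16 Schwann cells without reporter constructs received compound or DMSO for 24 h at 37 °C under 5% CO2. Cellular ATP was then quantified by CellTiter-Glo luminescence, with vehicle wells defined as 0% activity and cell-free wells as reference.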
In the case of `COc1c2c(cc3c1OCO3)CCN(C)C2`, the outcome is reported as “inactive”. For `CN1C(=O)NC(=O)C(C)(C2=CCCCC2)C1=O` (stereo not given), the outcome was “inactive”. For `C[C@]12CC[C@@H]3c4ccc(OC(=O)N(CCCl)CCCl)cc4CC[C@H]3[C@@H]1CC[C@@H]2O`, the outcome was “inactive”. With `CC(C)(C)c1ccc(O)cc1` the outcome was “inactive”. For `NC(=O)c1cc([N+](=O)[O-])cc([N+](=O)[O-])c1`, the outcome was “inactive”. In the case of `CCC1(CC)C(=O)C=CNC1=O`, the outcome is reported as “inactive”. In the case of `CN1C(=O)C(O)N=C(c2ccccc2)c2cc(Cl)ccc21` (stereo not given), the outcome is reported as “inactive”. In the case of `COc1cccc([C@@]2(O)CCCC[C@@H]2CN(C)C)c1`, the outcome is reported as “inactive”. With `CN1C(=O)COc2c(C(=O)NC3CN4CCC3CC4)cc(Cl)cc21` (stereo not given) the outcome was “inactive”. With `COc1ccc2c(c1OC)C(=O)O[C@H]2[C@@H]1c2cc3c(cc2CCN1C)OCO3` the outcome was “inactive”. For `O=C1Nc2ccc(Cl)cc2C(c2ccccc2)=NC1O` (stereo not given), the outcome was “inactive”. For `c1ccc2c(c1)sc1ccccc12`, the outcome was “inactive”. In the case of `O=c1oc2ccccc2c(O)c1Cc1c(O)c2ccccc2oc1=O`, the outcome is reported as “inactive”. In the case of `Cc1nnc2n1-c1ccc(Cl)cc1C(c1ccccc1)=NC2`, the outcome is reported as “inactive”. With `Cc1ncsc1CCCl` the outcome was “inactive”.
